Potency, max response and outcome data for 16 molecules are collected here from PubChem BioAssay (NCATS).

Several values for one entry are separate records, joined by “and”; a condition that tells them apart may be missing. Equal values may be shown once. Inconclusive results are not listed. Some compounds were tested as several samples or in several runs, with calls that do not always agree. Unmarked numbers belong to inactive results. Activity calls are given as the source filed them. The call rests on the fitted dose curve; in most records, active means well fitted inhibition curve with a large enough effect; inconclusive means small, poorly fitted or top-dose-only effect; inactive means flat fitted curve, though single readings scatter.

The test system of test [1] is CRL-7250. In words: Cytotoxic Profiling of Annotated Libraries Using Quantitative High-Throughput Screening (AID 1296008). Further: potency means the concentration at half of the fitted maximal effect. On max response: on the % scale 0 is the no-effect control and ±100 the full control effect. The conditions noted are these: Five cell lines viability, CellTiter-Glo ATP luminescence, 48-72 h; max response: active compounds read low. An outline of the steps: (§1)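 Cytotoxicity was measured as CellTiter-Glo ATP luminescence, read after 10 min at room temperature. Compound treatment of the cells lasted 48 or 72 hr at 37 degrees Celsius in a qHTS format.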
In general terms: In ATP-based viability assays light output follows the ATP content of the culture.

Test [2] relates to HEK293. The description is as above. The conditions noted are these: Five cell lines viability, CellTiter-Glo ATP luminescence, 48-72 h; max response: active compounds read low. An outline of the steps: as §1
In test [3] the test system is NIH3T3. Described as above. The conditions noted are these: Five cell lines viability, CellTiter-Glo ATP luminescence, 48-72 h; max response: active compounds read low. In a few lines: as §1
Test [4] relates to MCC-13. Put plainly: qHTS assay to identify novel small-molecules to repurpose for Merkel cell carcinoma treatment (AID 1296009). The following applies: MCC and control cell lines, CellTiter-Glo viability, 72 h; series mostly up to 46 µM. An outline of the steps: (§2)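 Cell viability measured by CellTiter-Glo following 72 hr compound treatment at 37 degree celsius, with NPC and MIPE libraries tested in 8- and 11-point concentration series.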
In general terms: In qHTS, concentration-response curves come from the screen itself.

For test [5], the system named is KB-3-1. Put plainly: Cytotoxic Profiling of Annotated Libraries Using Quantitative High-Throughput Screening (AID 1296008). Further: potency means the concentration at half of the fitted maximal effect. On max response: on the % scale 0 is the no-effect control and ±100 the full control effect. The conditions noted are these: Five cell lines viability, CellTiter-Glo ATP luminescence, 48-72 h; max response: active compounds read low. In a few lines:
as §1

For test [6], the system named is HACAT. In words: qHTS assay to identify novel small-molecules to repurpose for Merkel cell carcinoma treatment (AID 1296009). The following applies: MCC and control cell lines, CellTiter-Glo viability, 72 h; at 44.8 µM (top of the series) unless noted. An outline of the steps: as §2
The test system of test [7] is HEK293T. The description is as above. The conditions noted are these: MCC and control cell lines, CellTiter-Glo viability, 72 h; at 44.8 µM (top of the series). An outline of the steps: as §2
Test [8] relates to HaCat. Put plainly: Cytotoxic Profiling of Annotated Libraries Using Quantitative High-Throughput Screening (AID 1296008). Further: potency means the concentration at half of the fitted maximal effect. On max response: on the % scale 0 is the no-effect control and ±100 the full control effect. The conditions noted are these: Five cell lines viability, CellTiter-Glo ATP luminescence, 48-72 h; max response: active compounds read low. In a few lines:
as §1

In test [9] the test system is TAB165. In words: qHTS profiling for inhibitors of Plasmodium falciparum proliferation (AID 504749). Further: potency means the concentration at half of the fitted maximal effect. The following applies: P. falciparum in erythrocytes, SYBR Green DNA, 72 h; series mostly up to 28.7 µM. In a few lines: (§3)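 In a 72 h erythrocytic culture (37 C, humidified, 5% CO2) at 2.5% hematocrit and 0.3% starting parasitemia, compounds were tested; SYBR Green I in detergent lysis buffer stained parasite DNA overnight.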

The test system of test [10] is W2. Described as above. The conditions noted are these: P. falciparum in erythrocytes, SYBR Green DNA, 72 h; series mostly up to 28.7 µM. In a few lines:
as §3
Further: nearly all actives have a fitted effect of over 60% in size.

For the molecule `S=C(NCc1ccc2c(c1)OCO2)N1CCN(c2ncnc3c2oc2ccccc23)CC1`, the Potency is 1.46 µM (active) in test [1]; 340 nM (active) and 4.11 µM (active) in test [2]. Further, the values for the max response in test [1] and in test [3] were -64.3% and -27.2%, respectively. The Potency entry in test [4] is “inactive”.
For the molecule `Cc1cnc(NC(=O)C2=C(O)c3ccccc3S(=O)(=O)N2C)s1`, the molecule was called inactive in test [1], in test [2], in [3], in test [6] and in test [7]. For the same molecule, the max response in test [2] is -0.932%; in test [5], -5.8% and -11.4% and -4.48%; in [3], -2.32%. The Potency entry in test [4] is “inactive”.
For `OC(CCN1CCCCC1)(c1ccccc1)C1CC2C=CC1C2` (configuration not stated), the result in test [1], in test [2], in test [8], in test [5], in [3] and in [6] was inactive. Besides, in test [7], the call was inactive. In addition, the max response in test [8] was -0.0685%; in test [5], -2.63% and -12.8%. In addition, in test [4], the Potency entry is “inactive”.
`Cc1[nH]c(=O)c(C#N)cc1-c1ccc2nccn2c1`: the Potency result in [9], in test [10] and in [4] was “inactive” in each case. Besides, the max response in [1] is 0.18%; in [2] it was 3.47%; in test [8], -13.2% and -27.6%; in test [5] it was -3.5% and -14.6%; in test [3] it was -20.6%. The molecule was classed as inactive in [1] and in [3].
`NC(N)=NC(=O)c1nc(Cl)c(N)nc1N`: the Potency is 11.2 µM (active) in test [9] and 2.13 µM (active) in test [10]. The max response was -0.0311% in [1]; -13.2% and 2.01% in test [2]; -0.651% in test [3]. Also, the result in [1], in test [5], in [3] and in test [6] was inactive. The Potency entry in [4] is “inactive”.
Take `Cc1[nH]c(=O)c(C#N)cc1-c1ccncc1`: the Potency result in [9], in test [10] and in test [4] was “inactive” throughout. Further, the max response is 1.86% and -12.7% in test [1]; -9.35% in test [2]; 6.66% and -5.96% and -18.3% in test [5]; 0.936% in test [3]. Further, the outcome in test [1], in test [2], in [3] and in test [7] was inactive.
As to `COc1ccc(CCN2CCN(CCCc3ccccc3)CC2)cc1OC`, the outcome in [1], in test [8], in [3] and in test [6] was inactive. The Potency in test [2] is 6.51 µM (active). In addition, the max response was -22.2% in test [2]; 0.435% and -5.04% in test [5]; 1.46% in test [3]. The Potency entry in [4] is “inactive”.
For `Cc1c(C)c2c(c(C)c1O)CCC(C)(COc1ccc(CC3SC(=O)NC3=O)cc1)O2` (configuration not stated), the Potency in test [10] is 6.75 µM (active). Further, the outcome in test [1], in test [2], in test [8], in [3], in test [6] and in test [7] was inactive. Further, the max response in [2] was -17%; in test [5], -2.71% and -9.42%; in test [3], -1.07%. Further, the Potency entry in test [4] was “inactive”.
On to `CC(C)(C)NCC(O)c1ccc(O)c(CO)c1` (configuration not stated), for which the max response was -2.87% and 2.98% in [1]; -5.93% and 0.072% in test [2]; -0.699% in test [5]. For the same molecule, the outcome in [8], in test [3] and in test [6] was inactive. Moreover, the Potency result in test [4] was “inactive”.
As for `O=c1[nH]c(-c2ccc(C(F)(F)F)cc2)nc2c1CSCC2`, the max response was -16.3% in test [1]; 1.09% in [2]; -17.6% and -9.05% in [8]; 9.93% in test [5]; -7.54% in test [3]. In addition, the call in [5] was inactive. Further, the Potency entry in test [4] is “inactive”.
Consider `COc1cccc2cc(-c3nc(C4CCC(C(=O)O)CC4)n4ncnc(N)c34)[nH]c12` (configuration not stated), for which the Potency is 0.166 µM (active) in test [1]; 5.9 µM (active) and 3.66 µM (active) in test [2]; 2.35 µM (active) in [5]; 7.31 µM (active) in test [3]. In addition, the max response in test [8] is -14.5%; in [3], -35.2%. In test [4], the Potency entry is “inactive”.
For `CCC(C)n1ncn(-c2ccc(N3CCN(c4ccc(OC[C@H]5CO[C@](Cn6cncn6)(c6ccc(Cl)cc6Cl)O5)cc4)CC3)cc2)c1=O` (some centres not stated), the max response in test [1] was -2.71%; in test [8], 1.24%; in [5] it was -3.28% and -9.44% and -24.5%; in [3], -7.51%. For the same molecule, in test [2], the Potency is 2.82 µM (active). Also, the result in [8] and in test [6] was inactive. Further, the Potency result in [4] was “inactive”.
Turning to `COc1cc2c(cc1OC)CN(CCc1ccc(NC(=O)c3cccc4c(=O)c5cccc(OC)c5[nH]c34)cc1)CC2`, the max response in test [1] was 0.448% and -2.79%; in test [5], 4.69% and -0.508%; in test [3], 3.98%. Besides, the Potency in test [2] was 11.8 µM (active) and 7.31 µM (active). The molecule was called inactive in [8], in [3] and in [6]. For the same molecule, the Potency entry in [4] was “inactive”.
Consider `C[C@]12CC[C@H](O)CC1=CC[C@@H]1[C@H]2CC[C@]2(C)C(c3cccnc3)=CC[C@H]12`, for which the call in [1] and in [8] was inactive. Further, the figures for the max response in [2], in test [5] and in test [3] were -4.02%, -14.4% and 0.502%, respectively. Further, the outcome in test [6] is “inactive [at 17.4 µM]”. The Potency entry in [4] was “inactive”.
As to `CNC(=O)c1ccc(C)c(-n2c(C)cc(OCc3ccc(F)cc3F)c(Br)c2=O)c1`, the max response in test [1] was -9.42%; in test [8], -14.3%; in test [5], -4.9%; in [3], 2.56%. Besides, the Potency in [2] was 11.6 µM (active). The molecule was called inactive in test [8], in [3] and in test [6]. Also, in [4], the Potency entry was “inactive”.
For `O=C(Nc1ccc(F)c(C(F)(F)F)c1)Nc1nnc(-c2ccncc2)s1`, the max response in [1] is 2.14%; in [2], -22.6% and -26.4%; in test [8], 2.71%; in test [5], -7.12% and -14.7%; in test [3] it was -1.83%. Further, the molecule was called inactive in test [8], in test [3] and in test [6]. In addition, in test [4], the Potency result was “inactive”.
